# Assay outcomes (PubChem)
# Hits are enriched below; roughly 1.1% of the tested compounds scored in any of these assays.
# GPT2 inh: Primary qHTS assay for inhibitors of Glutamate pyruvate transaminase 2 (GPT2); Potency, µM (series often up to 57.7 µM), without a hit: at the highest dose activity change, negative = inhibition, most hits filed as inhibitors; actives 0.25% (n = 100,000); AID 1671188, 2021; Alanine aminotransferase 2 (Homo sapiens), Q8TD30; Recombinant GPT2, coupled pyruvate oxidase/HRP Amplex Red fluorescence; further: potency means the concentration at half of the fitted maximal effect; nearly all actives have a fitted effect of over 60% in size
#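 Fluorescence read-out: pyruvate from GPT2 turnover coupled to pyruvate oxidase, HRP and Amplex Red (0.2mM ThPP, 0.2U/mL PO and HRP, 50uM Amplex final). Substrates 250uM a-KG, 2mM L-alanine; enzyme 10ng/uL; 30 min RT.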
# IP6K1 inhibitor: Primary qHTS assay for small molecule inhibitors of Inositol hexaphosphate kinase 1 (IP6K1). IP6K1 kinase, ADP-Glo luminescence, 2 h; active compounds read low. activity change, % (series mostly up to about 58 µM). Inositol hexakisphosphate kinase 1 (Homo sapiens), Q92551. actives 0.81% (n = 140,000). AID 1645851, 2021; in the data active means activity change below about -25%
# Target sequence (Q92551 whole entry, looked up): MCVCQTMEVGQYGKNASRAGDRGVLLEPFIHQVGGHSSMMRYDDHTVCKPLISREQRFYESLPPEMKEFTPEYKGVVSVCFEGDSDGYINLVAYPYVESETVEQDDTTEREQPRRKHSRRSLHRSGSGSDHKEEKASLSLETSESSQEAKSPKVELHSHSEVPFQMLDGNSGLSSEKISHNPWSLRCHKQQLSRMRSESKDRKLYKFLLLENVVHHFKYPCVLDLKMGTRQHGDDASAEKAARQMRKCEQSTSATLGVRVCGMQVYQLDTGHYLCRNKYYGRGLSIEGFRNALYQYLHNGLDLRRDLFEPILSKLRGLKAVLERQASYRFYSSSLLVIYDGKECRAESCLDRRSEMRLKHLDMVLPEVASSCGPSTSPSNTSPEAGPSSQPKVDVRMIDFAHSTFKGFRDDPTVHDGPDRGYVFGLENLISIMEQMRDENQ
#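 ADP-Glo luminescence measures ADP made by human IP6K1 during a 2 h RT reaction with ATP/IP6 (mix at 1.3 mM/130 uM); top library doses 57.5 and 19.1 uM final.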
# SNCA viab count: GF-AFC viability counterscreen for inhibitors of alpha-synuclein gene (SNCA) expression; HEK-293-SNCA-luc viability, GF-AFC fluorescence, 24 h; Potency, µM (titrated, usually from 57.1 µM), for the others: at the top dose activity change, negative = cytotoxicity, actives largely listed as cytotoxic; actives 0.12% (n = 150,000); AID 1671193, 2021;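 further: potency means the concentration at half of the fitted maximal effect; 0% = DMSO-treated cells and -100% = medium-only wells without cells; nearly all actives have a fitted effect of over 30% in size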
#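 Cytotoxicity counterscreen: after 24 h compound treatment of genome-edited SNCA-luciferase HEK-293 cells, live-cell protease substrate GF-AFC read by fluorescence after 30 min; activity scaled between DMSO (0%) and medium-only (-100%), curves Hill-fitted.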
# SNCA expr inh: Primary qHTS assay for inhibitors of alpha-synuclein gene (SNCA) expression. actives 0.17% (n = 140,000). Potency, µM (series often up to 57.2 µM), for inactives: at the top dose activity change, negative = inhibition, usual class: inhibitors. HEK-293 SNCA-luciferase knock-in, luminescence, 24 h;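 further: potency means the concentration at half of the fitted maximal effect; plate controls were DMSO cells for no effect and cell-free wells for full effect; nearly all actives have a fitted effect of over 45% in size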
# * = called active by the depositor; i = inactive; ? = inconclusive; nt = no result shown; ! = a repeat was not active; [ ] = remark or other dose. Unless noted, the call rests on the fitted dose curve; in most records, active means well fitted curve in the direction sought with a large enough effect; inconclusive means small, poorly fitted or top-dose-only effect, or another doubt; inactive means no such curve, though single readings can be large; an effect the other way counts as inactive or inconclusive. Unless noted, on the % scale 0 is the no-effect control and ±100 the full control effect.
SMILES,GPT2 inh,IP6K1 inhibitor,SNCA viab count,SNCA expr inh
O=C1CCN(C[C@@H](O)COCc2ccccc2)c2ccc(F)cc2CN1C1CCCC1,nt,4,nt,nt
COc1ccccc1-c1cccc(CN2CCC(NC(=O)N(C)C)CC2)c1,i,14,10%,-12%
CC(C)n1nc(C#Cc2ccccc2)c2c(N)ncnc21,?,5,-30%,nt
CCCc1ccc(-c2nc(C3CCOC3)no2)cc1 (stereo not given),0%,22,-6%,6%
CN1CCN(c2ccc(C(=O)Nc3n[nH]c4ccc(Cc5cc(F)cc(F)c5)cc34)c(NC3CCOCC3)c2)CC1,i,-12,27µM*!,?
COc1cccc(C(=O)NCCn2ccn3nc(-c4ccc(C)c(C)c4)cc3c2=O)c1OC,i,-12,-7%,50%
c1ccc(CN2CCNc3cc(-c4ccncc4)ncc3C2)cc1,?,-15,-10%[87.6 µM],-15%[87.6 µM]
O=C(NCc1cccc(Cl)c1)C1CN(C2CCCCC2)C(=O)N1 (stereo not given),i,1,0%[12.5 µM],-6%[87.6 µM]
Cc1ccnc(NS(=O)(=O)c2ccc(NC(=O)Nc3ccc(S(=O)(=O)Nc4nccc(C)n4)cc3)cc2)n1,?,-18,?,0.86µM*
CS(=O)(=O)N(Cc1ccccc1)c1ccc(C(=O)Nc2cccc(Cl)c2)cc1,nt,-5,6.3µM*,-14%
COc1ccc(F)cc1-c1ccc(CN2CCC(NC(=O)c3ccc(Cl)nc3)C2)cc1 (stereo not given),nt,-9,nt,nt
Cc1noc(C)c1-c1cc2c(cc(C)n2CCN(C)C)c(-c2ccccc2O)n1,-9%[88.5 µM],-6,?,-9%[87.6 µM]
COc1ccc(Cn2ccc3nc(C)c(C(=O)Nc4cccc(SC)c4)cc3c2=O)cc1,nt,-1,-20%,-12%
Cc1ccc(C)c(OCC(=O)c2ccc3c(c2)N(CCCC(=O)NC2CCCCC2)C(=O)CO3)c1,-15%,-8,18µM*,3%
Cc1nn(-c2ccccc2)c2c1C(C1CC1)N(C1CN(C(=O)Cc3ccccn3)C1)C2=O (stereo not given),nt,16,nt,nt
CN1CCc2c(sc3c2C(=O)NC(c2ccc(OC(=O)c4ccc(C(C)(C)C)cc4)cc2)N3)C1 (stereo not given),nt,-10,?,1µM*
CCOC(=O)c1cnc2cc(Cl)c(OC)cc2c1Nc1ccc(Br)cc1C,nt,1,-1%,-13%
CCN(CC)Cc1ccc2cc(COC(=O)Nc3ccc(C(=O)NO)cc3)ccc2c1,15µM*,11,?,-9%
C=C(C=O)[C@]1(O)C[C@@]2(C)C(=CC1=O)C=C[C@H](OC(=O)/C=C/C=C/[C@H](C)CC)[C@@H]2C,-5%[27.3 µM],-16,8.2µM*,nt
COc1ccc(CNC(=O)CCS(=O)(=O)c2cc3c4c(c2)CCN4C(=O)CC3)cc1,nt,-9,-6%,18%
CC[C@H]1CN2CCc3cc(OC)c(OC)cc3[C@H]2C[C@@H]1C[C@@H]1NCCc2cc(OC)c(OC)cc21,4%,nt,?,0.61µM*
COc1cccc2nc(-c3cccs3)nc(NN3C(=O)C=C(C)C3=O)c12,-1%,-19,30µM*!,?
O=C(NCc1cccc(Cl)c1)c1ccc2nnc(-c3cccc(C(F)(F)F)c3)n2c1,i,-3,?,?
Cc1ccc(C(=O)Nc2ccc(CN3CCN(C)CC3)c(C(F)(F)F)c2)cc1C#Cc1cnc2cccnn12,?,22,30µM*!,?
CC[C@H](CO)Nc1nc(Nc2cccc(-c3ccccn3)c2)c2ncn(C(C)C)c2n1,?,-11,-35%,nt
SMILES,GPT2 inh,IP6K1 inhibitor,SNCA viab count,SNCA expr inh
CSc1ccc(/C=C/c2nc3ccccc3n2S(=O)(=O)c2cccc(Cl)c2)cc1,nt,-41*,-4%,?
Cc1ccc(N)cc1O,11µM*,-22,65%,-10%
Cc1nn(C(=O)c2ccccc2)c(C)c1Sc1ccc(Cl)cc1,nt,-11,20µM*,?
CC(C)C[C@H](NC(=O)[C@H](CCc1ccccc1)NC(=O)CN1CCOCC1)C(=O)N[C@@H](Cc1ccccc1)C(=O)N[C@@H](CC(C)C)C(=O)[C@@]1(C)CO1,i,-1,?,0.12µM*!
O=C(O)CCC(=O)OC[C@@H](NC(=O)C(Cl)Cl)[C@H](O)c1ccc([N+](=O)[O-])cc1,?,2,-19%[23.9 µM],-10%[25.6 µM]
COc1ccc(Nc2ccnc(N3CCC(C(=O)N4CCN(Cc5ccccc5)CC4)CC3)n2)cc1,i,-10,-1%[12.5 µM],?
